Assay outcomes from PubChem.
MCL1 BIM primary = disrupts human MCL1 binding to BIM-BH3 peptide; Q07820; GST-MCL1 / FITC-Bim-BH3 fluorescence polarization; 0.68% of 320,000 active; AID 2057; inhibition, % at 10.9 µM;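 active = inhibition above the mean inhibition of all tested compounds plus 3 SD, set per campaign, cut at about 40% in these data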;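 also: 0% = DMSO wells and 100% = unlabeled Bim-BH3 peptide control; higher means more loss of mP so more displacement of Bim peptide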
Target sequence (Q07820 whole entry, looked up): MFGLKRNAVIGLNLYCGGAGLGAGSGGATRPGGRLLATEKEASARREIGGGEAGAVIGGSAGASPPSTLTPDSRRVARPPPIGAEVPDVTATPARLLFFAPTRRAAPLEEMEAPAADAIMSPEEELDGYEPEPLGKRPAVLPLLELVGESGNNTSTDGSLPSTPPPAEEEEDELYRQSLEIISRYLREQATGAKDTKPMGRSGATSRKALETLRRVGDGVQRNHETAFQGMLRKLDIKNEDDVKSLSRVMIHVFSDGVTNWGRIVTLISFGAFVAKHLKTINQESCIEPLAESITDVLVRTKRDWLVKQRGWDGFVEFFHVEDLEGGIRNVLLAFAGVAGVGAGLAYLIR
MEX-5 binding = C. elegans MEX-5 TCR-2 RNA binding activity | Q9XUB2 | MEX-5/FITC-TCR2 RNA binding, fluorescence polarization; stronger effect = lower value | activity score (negative = inhibition of binding), % at 10 µM | 0.38% of 300,000 active | AID 1832;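 active = inhibition past about -25% in most replicates, and total fluorescence under double the plate's negative control median, limit read from the data; inconclusive = replicates evenly split on the limit, or fluorescence at least double controls; inactive = too little inhibition in most replicates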;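 also: 0% = DMSO and -100% = 5 µM competing unlabeled TCR2 RNA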
GLD-1 TGE inh = GLD-1-TGE RNA interaction inhibition (C. elegans) | purified GLD-1 + fluorescein TGE RNA, fluorescence polarization | inhibition, % at 5.96 µM | 0.44% of 320,000 active | AID 2280;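 active = percent inhibition above a per-plate cutoff, the plate mean of test compounds plus 3 SD, cut at about 30% in these data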;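 also: 0% = DMSO wells with GLD-1 and probe and 100% = wells lacking GLD-1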
EBV gp42 inh = inhibitors of Epstein-Barr virus glycoprotein 42; Q1HVG2; Fluorescence polarization binding assay, mP read-out; inhibition, % (tested at 21.74 µM); 0.42% of 220,000 active; AID 1085; in the data active = inhibition above about 50%
BCLXL inh = Bcl-xL (human) inhibition. Q07817. GST-Bcl-xL / FITC-Bim BH3 peptide fluorescence polarization. inhibition, % at 10.9 µM. 0.7% of 320,000 active. AID 2129;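 active = inhibition above the mean of all tested compounds plus 3 SD, cutoff set per campaign, cut at about 30% in these data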;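 also: 0% = DMSO wells and 100% = unlabeled Bim-BH3 peptide competitor; inhibitors lower millipolarization by displacing the labeled peptide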
Target sequence (Q07817 whole entry, looked up): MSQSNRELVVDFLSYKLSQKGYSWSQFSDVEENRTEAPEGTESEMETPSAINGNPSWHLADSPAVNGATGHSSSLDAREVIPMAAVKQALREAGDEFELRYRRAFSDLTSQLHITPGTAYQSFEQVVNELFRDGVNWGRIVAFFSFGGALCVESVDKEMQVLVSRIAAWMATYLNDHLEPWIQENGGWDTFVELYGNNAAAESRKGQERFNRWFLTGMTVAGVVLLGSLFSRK
E coli Lon inh = inhibitors of E. coli Lon protease. 0.42% of 360,000 active. AID 602123. inhibition, % at 7.94 µM. P0A9M0. purified E. coli Lon protease, fluorescence polarization; in the data active = inhibition above about 13%, passing the limit was not always enough;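 also: 0% = enzyme with probe and DMSO and 100% = no enzyme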
BCLXL inh confirm = Bcl-xL (human) inhibition, MCL1 counter-screen confirmation. shares compounds with MCL1 BIM primary. GST-Bcl-xL / FITC-Bim BH3 peptide FP binding. inhibition, % at 10.9 µM. 54% of 1,700 active;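 active = inhibition above a cutoff equal to the mean inhibition of all tested compounds plus 3 SD, cut at about 30% in these data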;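 also: 0% = DMSO wells and 100% = unlabeled Bim BH3 control peptide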
MCL1 BIM confirm = confirmation of human MCL1 and BIM-BH3 interaction inhibitors; inhibition, % at 10.9 µM; shares compounds with MCL1 BIM primary; 61% of 1,700 active; GST-MCL1 / FITC-Bim-BH3 fluorescence polarization;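 active = inhibition above the average of all tested compounds plus 3 SD, cut at about 40% in these data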;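 also: 0% = DMSO wells and 100% = unlabeled Bim-BH3 control peptide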
GLD1 RNA confirm = confirmation of C. elegans GLD-1 TGE RNA binding inhibitors; 10% of 550 active; inhibition, % at 5.96 µM; GLD-1/FL-TGE RNA fluorescence polarization, biochemical; shares compounds with GLD-1 TGE inh;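 active = average inhibition across triplicates above the hit cutoff set in the primary screen, cut at about 32% in these data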;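 also: 0% = GLD-1 with RNA probe and DMSO and 100% = wells lacking GLD-1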
eLon confirm = E. coli Lon inhibition confirmation; shares compounds with E coli Lon inh; purified E. coli Lon, fluorescence polarization; inhibition, % at 7.94 µM; 31% of 1,400 active; AID 602230; in the data active = inhibition above about 16%;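 also: 0% = enzyme with probe and DMSO and 100% = no enzyme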
An asterisk follows results filed as active; ? = inconclusive; / = no result shown; + = active, no number. Rows were chosen to be rich in hits. Some 1.5% of all compounds tested hit in one or more screens of this group.

SMILES	MCL1 BIM primary	MEX-5 binding	GLD-1 TGE inh	EBV gp42 inh	BCLXL inh	E coli Lon inh	BCLXL inh confirm	MCL1 BIM confirm	eLon confirm	others
CCN1C(=O)c2cccc3c(N)ccc(c23)C1=O	+	?	+	/	+	+	+	+	+
Cc1ccc(-c2nc(C=Nc3ccccc3)c(O)o2)cc1	-9	-10	-10	-7	-8	-2	/	/	/
CCN(C(=O)c1coc(=O)c(Br)c1)c1ccc2c(c1)OCO2	62*	-12	18	32	58*	21*	110*	122*	4
CN(C)CCN(C)Cc1c2ccccc2c(CN(C)CCN(C)C)c2ccccc12	189*	-64*	123*	/	172*	125*	77*	102*	47*
CC1(C)c2ccccc2N2CC(=O)N(CC(N)=O)C21C (configuration not stated)	106*	8	85*	2	97*	125*	75*	103*	89*
CN1C(=O)NC(c2ccccc2[N+](=O)[O-])C2=C1CCCC2=O (configuration not stated)	+	-80*	+	/	+	+	154*	177*	+
CCCCCOc1ccc(C2NC(=O)NC2=O)cc1 (configuration not stated)	0	4	5	-10	-2	-1	/	/	/
Cc1cc(=O)oc2c(CN3CCCC3)c(O)c(Cl)cc12	26	-9	30	/	25	1	/	/	/
Nc1cnccc1C(=O)O	125*	-30*	98*	5	107*	131*	144*	174*	80*
CC(=O)NN1C(=O)/C(=C\c2ccc(O)cc2)SC1=S	-14	?	-81	-103	-13	-151	/	/	/
O=C(CN1C(=O)c2cccc([N+](=O)[O-])c2C1=O)N1CCc2ccccc2C1	/	/	/	/	/	-4	/	/	/
NC(=O)c1c(NC(=O)C(=O)N2CCOCC2)sc2c1CCC2	3	-2	5	/	5	2	/	/	/
CN1CCCc2cc3c(C(F)(F)F)cc(=O)oc3nc21	168*	?	125*	132*	155*	27*	141*	174*	103*
Cc1cc[n+](-c2[nH]c(=O)sc2/C=N/N=C(\[O-])c2ccccc2)cc1	35	-10	25	24	26	11	/	/	/
COC(=O)c1ccc2c(c1)SC1=C(CCCC1=O)N2	177*	-2	96*	146*	148*	35*	118*	161*	100*	GLD1 RNA confirm=48*
CC(C)n1cc(CN2CCC(Oc3ccc(C(=O)N4CCCC4)cc3)CC2)cn1	5	2	10	/	5	-6	/	/	/
CCCCC1OC23CCCCC2C(C#N)(C#N)C1(C#N)C(=N)O3 (configuration not stated)	127*	-8	83*	-9	103*	26*	7	3	4
CCN(CC(=O)Nc1c(F)cccc1F)C(=O)CSc1nnc(-c2ccco2)n1CC	-2	-4	1	/	-1	-3	/	/	/
O=c1c2ccccc2[nH]c2ccc(O)cc12	89*	-6	108*	/	74*	84*	98*	145*	71*
CCNc1cc(O)ccc1C	164*	/	137*	/	138*	117*	73*	85*	89*
CC(=O)Nc1cccc(NC(=O)Cc2cccs2)c1	6	-3	7	/	9	-3	/	/	/
CC(=O)Nc1cccc(-c2csc(C(O)c3ccc(F)c(F)c3)n2)c1 (configuration not stated)	/	/	/	/	/	3	/	/	/
O=c1[nH]nc(CNc2ccc(O)cc2)c2ccccc12	76*	-52*	89*	6	79*	51*	51*	41*	-11
CC(=O)c1c2c3c(c(Br)ccc3n(C)c1=O)C(=O)c1ccccc1-2	64*	-4	57*	/	67*	50*	42*	43*	21*
CN1CCc2c(sc3c2C(=O)NC(c2ccccn2)N3)C1 (configuration not stated)	66*	-51*	37*	11	64*	24*	41*	52*	-8
SMILES	MCL1 BIM primary	MEX-5 binding	GLD-1 TGE inh	EBV gp42 inh	BCLXL inh	E coli Lon inh	BCLXL inh confirm	MCL1 BIM confirm	eLon confirm	others
COc1ccc(C(=O)CCC(=O)NC2=NCCS2)cc1	3	3	-13	/	6	-17	/	/	/
O=C1C=C(NNC(=O)c2ccncc2)CC(c2ccccc2)C1 (configuration not stated)	72*	-18	126*	2	75*	68*	26	39	-59
c1coc(-c2cc(C3CCNCC3)[nH]n2)c1	6	1	9	-17	2	0	/	/	/
O=C(CSc1n[nH]c(-c2ccccc2Cl)n1)NC1CCCCC1	-1	0	-4	/	-1	4	/	/	/
Cc1cc2cc(C=C(C#N)C#N)c(Cl)nc2cc1C	+	-3	163*	-16	193*	89*	27	27	39*
COc1cccc(C#CC2=CC(=O)C[C@H](c3ccc(F)cc3)C2)c1	/	/	/	/	/	-5	/	/	/
CC1(C)CC(=O)C2=C(C1)OC(N)=C(C#N)[C@@H]2c1ccccc1[N+](=O)[O-]	194*	-68*	113*	54*	163*	53*	36*	46*	5
COc1ccc(C2N(c3ccc(OC)cc3)C(=O)C3CCCN32)cc1 (configuration not stated)	4	-2	7	-3	1	6	/	/	/
